Assay results: PubChem BioAssay (NCATS)
Inconclusive results are not listed. Activity calls are given as the source filed them. Calls come from the whole dose curve; as a rule, active = well fitted curve in the direction sought with a large enough effect; inconclusive = small, poorly fitted or top-dose-only effect, or another doubt; inactive = no such curve, though single readings can be large; an effect the other way counts as inactive or inconclusive. Numbered stars: 1 amine (or outer) side, 2 acyl side, 3 side chain; on linkers, the order of the positions; unused ones are H or OH. Square brackets hold non-standard residues; d marks the D form. Peptide text beside a SMILES is read from it. * marks the point of attachment. X1 = CCCCCCCCCC(=O)[C@H](C(=O)[*:2])[C@@H]1CNC(=O)[C@@H](N[*:1])CS1; Octanoyl = CCCCCCCC(=O)*

Tests used:
[1] = SW1088 Cancer Cell Toxicity qHTS against the NCATS CANVASS Library (AID 1347350); note: nearly all actives have a fitted effect of over 75% in size; note: potency is the fitted concentration of half-maximal effect
How it was run: (§1)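 Per well, 1000 cells; exposure 72 h with compound at 11 final concentrations; readout CellTiter-Glo luminescence.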

[2] = HEK293 24hr Apoptosis Induction qHTS against the NCATS CANVASS Library (AID 1347359); note: potency is the fitted concentration of half-maximal effect
How it was run: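 Caspase-3/7 activation measured as luminescence from the DEVD-based Caspase-Glo reagent, 15 min at room temperature, following 24-hour compound treatment of HEK293 cells.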

[3] = test system: NAD(P)H diaphorase (Clostridium kluyveri); test: Diaphorse counterscreen qHTS: Assay Interference Panel against the NCATS CANVASS Library (AID 1347362)
How it was run: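 Counterscreen for coupling-enzyme interference: resorufin fluorescence from resazurin/NADH turnover, read after 5 min at room temperature. Compounds were tested over an 11-point series after 15 min dark preincubation with diaphorase in PBS-Tween.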

[4] = molecular target: Luciferin 4-monooxygenase (Photinus pyralis) (UniProt P08659); test: Firefly luciferase counterscreen qHTS: Assay Interference Panel against the NCATS CANVASS Library (AID 1347363); note: series mostly up to about 57 µM
Luciferin 4-monooxygenase (Photinus pyralis), sequence (P08659 whole entry, looked up): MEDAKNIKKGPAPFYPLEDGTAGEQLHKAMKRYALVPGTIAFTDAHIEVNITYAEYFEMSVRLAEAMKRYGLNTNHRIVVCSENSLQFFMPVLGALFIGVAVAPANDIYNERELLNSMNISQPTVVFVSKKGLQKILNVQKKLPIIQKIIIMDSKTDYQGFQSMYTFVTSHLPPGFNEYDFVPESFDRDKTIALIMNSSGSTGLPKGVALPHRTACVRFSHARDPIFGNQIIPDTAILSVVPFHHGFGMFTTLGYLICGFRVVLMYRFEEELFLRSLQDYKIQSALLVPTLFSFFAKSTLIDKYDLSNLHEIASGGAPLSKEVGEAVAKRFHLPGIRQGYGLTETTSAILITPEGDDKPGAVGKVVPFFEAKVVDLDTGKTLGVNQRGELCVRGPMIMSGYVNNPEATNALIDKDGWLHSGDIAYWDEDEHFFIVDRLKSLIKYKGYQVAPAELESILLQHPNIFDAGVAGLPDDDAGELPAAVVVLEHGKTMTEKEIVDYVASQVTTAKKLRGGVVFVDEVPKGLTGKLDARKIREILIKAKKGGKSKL
How it was run: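 Luminescence inhibition readout: compounds (11-point qHTS) sat 15 min at room temperature with substrate mix (0.013 mM luciferin and ATP), then firefly luciferase was added and signal read 5 min later.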

[5] = KB-8-5-11 Cancer Cell Toxicity qHTS against the NCATS CANVASS Library (AID 1347364); note: nearly all actives have a fitted effect of over 75% in size; note: potency is the fitted concentration of half-maximal effect
How it was run: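 Luminescent ATP signal (CellTiter-Glo, 10 min at room temperature) measured cell survival of KB-8-5-11 after 72 hr compound treatment. For confirmation, the cells were also grown with 1uM tariquidar.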

[6] = KB-3-1 Cancer Cell Toxicity qHTS against the NCATS CANVASS Library (AID 1347366); note: nearly all actives have a fitted effect of over 75% in size; note: potency is the fitted concentration of half-maximal effect
How it was run: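 500 KB-3-1 cells/well; compounds pin-transferred, 11-pnt series; 72 hr, 37C/5% CO2; CellTiter-Glo, 10 min RT; luminescence read-out.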

[7] = molecular target: Nuclear receptor subfamily 1 group I member 3 (Homo sapiens) (UniProt Q14994); test: qHTS for Constitutive Androstane Receptor (CAR) Antagonist screened against the NCATS CANVASS Library (AID 1347372); note: potency is the fitted concentration of half-maximal effect
Nuclear receptor subfamily 1 group I member 3 (Homo sapiens), sequence (Q14994 whole entry, looked up): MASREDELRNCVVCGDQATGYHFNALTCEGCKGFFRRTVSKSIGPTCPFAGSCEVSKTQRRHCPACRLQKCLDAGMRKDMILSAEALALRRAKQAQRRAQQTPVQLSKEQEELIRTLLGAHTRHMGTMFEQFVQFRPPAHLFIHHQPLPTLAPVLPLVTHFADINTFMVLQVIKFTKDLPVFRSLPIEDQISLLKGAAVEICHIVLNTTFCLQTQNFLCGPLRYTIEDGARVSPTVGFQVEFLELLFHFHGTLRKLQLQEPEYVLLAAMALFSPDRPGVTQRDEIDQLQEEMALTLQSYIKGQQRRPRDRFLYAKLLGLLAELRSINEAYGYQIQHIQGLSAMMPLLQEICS
How it was run: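 Antagonist mode: compound added alongside 50 nM CITCO to HepG2-hCAR-CYP2B6 reporter cells, 24hr at 37C. Viability by CellTiter-Fluor fluorescence, then CAR-driven luciferase by ONE-Glo luminescence.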

[8] = 10-beta competent E. coli microbial cell viability qHTS against the NCATS CANVASS Library (AID 1347376); note: series mostly up to about 46 µM
How it was run: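 Overnight 37C exposure of 10-beta E. coli (0.2 OD) to an 11-point concentration series; ATP-based luminescence after 20 min room-temperature reagent incubation; daunomycin as control.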

[9] = DH5-alpha competent E. coli microbial cell viability qHTS against the NCATS CANVASS Library (AID 1347377); details: outcome: dose series up to 46.1 µM unless noted
How it was run: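 Overnight incubation at 37C, 5% CO2 of E. coli DH5-alpha (diluted to 0.2 OD) with compounds precedes BacTiter-Glo addition. Luminescence, acquired after 20 min at room temperature, reflects viable-cell ATP.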

[10] = qHTS for Activators of p53 Stress Response Pathway screened against the NCATS CANVASS Library (AID 1347388)
How it was run: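 Beta-lactamase reporter driven by p53 response elements in HCT-116 cells, read as the 460 nm/530 nm emission ratio after CCF4 loading, following 16 h of exposure to an 11-point series. Cell viability was measured in the same wells by CellTiter-Glo luminescence.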

[11] = Secretion counterscreen for inhibitors of the SERCaMP assay screened against the NCATS CANVASS Library (AID 1347390);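 note: light from luciferase secreted into medium read as a measure of general secretion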; note: potency is the fitted concentration of half-maximal effect
How it was run: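 Luminescence from constitutively secreted GLuc in SH-SY5Y-GLuc STOP cells, read after coelenterazine addition, served as read-out. Compounds tested 0.001 - 77 uM for 20 h at 37C; Brefeldin A as positive control.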

[12] = qHTS for activators of dead-cell proteases activity screened against the NCATS CANVASS Library (AID 1347392);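 note: luminescence from protease leaking out of membrane-damaged cells cleaving impermeant substrate; rising signal means more cytotoxicity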; note: potency is the fitted concentration of half-maximal effect
How it was run: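 Luminescent dead-cell protease readout (AAF-aminoluciferin, 15 min, room temperature) after 5 h compound treatment of HepG2 cells (2000/well, pre-attached 18 h). Eleven concentrations.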

[13] = Viability qHTS for inhibitors of the SERCaMP assay screened against the NCATS CANVASS Library (AID 1347400); note: nearly all actives have a fitted effect of over 70% in size; note: potency is the fitted concentration of half-maximal effect
How it was run: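 Measures loss of viability in SERCaMP reporter SH-SY5Y cells treated for 48 h with compounds; luminescent ATP detection by CellTiter-Glo.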

[14] = OV-SAHO Cancer Cell Toxicity qHTS against the NCATS CANVASS Library (AID 1347348); note: nearly all actives have a fitted effect of over 55% in size; note: potency is the fitted concentration of half-maximal effect
How it was run: as §1

[15] = HPAF-II 24hr Apoptosis Induction qHTS against the NCATS CANVASS Library (AID 1347356)
How it was run: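 Using an 11-point qHTS format, HPAF-II cells in DMEM/10% FBS received compounds for 24 h; doxorubicin titration as control. Caspase-3/7 activity quantified by DEVD-luciferase luminescence.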

[16] = HPAF-II 12hr Apoptosis Induction qHTS against the NCATS CANVASS Library (AID 1347358)
How it was run: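 Twelve-hour compound exposure of HPAF-II cells in DMEM with 10% FBS, then luminescent Caspase-Glo 3/7 detection after 15 min at room temperature; doxorubicin control.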

[17] = qHTS for Hypoxia signaling pathway (HIF-1) agonists against the NCATS CANVASS Library (AID 1347375)
How it was run: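 An HRE-beta-lactamase ME-180 line is exposed for 17 h to an 11-point compound series, then read by CCF4-AM FRET. Cytotoxicity is measured in parallel in the same wells with CellTiter-Glo, and autofluorescence is checked separately.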

[18] = qHTS for H2AX Agonists against the NCATS CANVASS Library (AID 1347378)
How it was run: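 TR-FRET readout (ex 320 nm, em 665/620 nm ratio) of phospho-H2AX (S139) in CHO-K1 lysates. Cells treated 3 hr at 37C with compound titration, 0.76% DMSO; lysis 30 min, antibody detection 24 hr at RT.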

[19] = qHTS assay for small molecule disruptors of mitochondrial membrane potential screened against the NCATS CANVASS Library (AID 1347389); note: nearly all actives have a fitted effect of over 60% in size; note: potency is the fitted concentration of half-maximal effect
How it was run: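 Cells (HepG2) seeded the day before received compound or DMSO for 1 hr, then Mito-MPS dye for 30 min at 37C; emission at 590 nm over 535 nm gave the polarization signal.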

[20] = qHTS for inhibitors of Wild type Zika virus screened against the NCATS CANVASS Library (AID 1347396);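 note: ATP luminescence of surviving cells so rescue from viral cell killing; series mostly up to about 46 µM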
How it was run: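 Using ATP-based luminescence (CellTiter Glo), this screen scores rescue of Vero 766 cells from wild-type Zika killing at 72 h post-infection. Compounds are tested in a concentration series.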

Measured: Potency

CCCCCCCCCCCCCCC[C@H](O)C[C@@H](O)C[C@@H](O)C[C@@H](O)C[C@@H](O)C[C@H]1CC=CC(=O)O1
active: [1] 1.49 µM | [2] 26.4 µM | [5] 6.62 µM | [6] 9.35 µM | [7] 8.31 µM | [11] 8.6 µM | [12] 13.2 µM | [13] 12 µM
inactive: [3] | [4] | [8] | [9] | [10]

CCCCCCCCCCCCCCCC(=O)OC/C=C(\C)CCCC(C)CC(C)C(C)C (stereo not drawn)
inactive: all assays above

C=C1C[C@@]23C=CC(=O)[C@@](C)(CCC(=O)Nc4c(O)ccc(C(=O)O)c4O)C2C[C@@H]1CC3 (stereo partly drawn)
not listed: [9] | [14]
inactive: all other assays above

CCCCCCCC(=O)N[C@@H](CC(C)C)C(=O)N[C@H](C=O)CCC(=O)O (Octanoyl-Leu-Glu-aldehyde)
not listed: [14]
inactive: all other assays above

Oc1ccc(/C=C2/c3cc(O)cc(O)c3C(c3ccc(O)cc3)[C@H]2c2cc(O)cc(O)c2)cc1 (stereo partly drawn)
active: [14] 14.9 µM
not listed: [6]
inactive: all other assays above

CCCCCCCCCC(=O)[C@@H]1C(=O)N[C@@H](CC(C)C)C(=O)N[C@H](C)C(=O)N2CCC[C@H]2C(=O)N[C@@H](C(C)C)C(=O)N[C@H]2CS[C@H]1CNC2=O (cyclo(L[dA]PV[X1]))
not listed: [1] | [3] | [9] | [20]
inactive: all other assays above

CC1C(=O)C23CCC1C[C@@]21O[C@H]2C(C)(C)C=CC(=O)[C@@]23COC1=O (stereo partly drawn)
inactive: all assays above

C=C1C[C@@]23C=CC(=O)[C@@](C)(CCC(=O)Nc4c(O)ccc(C(=O)O)c4O)C2C[C@@H]1CC3O (stereo partly drawn)
inactive: all assays above

CC1(C)C=Cc2c(ccc3c2OC[C@@H](c2ccc(O)cc2O)C3)O1
active: [19] 14.8 µM
not listed: [1] | [4]
inactive: all other assays above
